Records with an inconclusive call do not appear. Active and inactive are the calls of the source. Calls follow the shape of the dose curve; as a rule, active = well fitted curve in the direction sought with a large enough effect; inconclusive = small, poorly fitted or top-dose-only effect, or another doubt; inactive = no such curve, though single readings can be large; an effect the other way counts as inactive or inconclusive.
What was measured:
[1] = target: ATP-dependent 6-phosphofructokinase (Trypanosoma brucei brucei) (UniProt O15648); test: qHTS Assay to Find Inhibitors of T. brucei phosphofructokinase: hit validation (AID 492961);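 also: luminescence reports ADP formed as PFK phosphorylates fructose-6-phosphate with ATP; % is scaled to controls: 0 for no effect and ±100 for the full control effect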
Outline: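 PFK 1.25 nM, F6P 0.5 mM, ATP 0.1 mM, MgCl2 5 mM, 0.1 M TEA pH 8.0, Tween20 0.01%, BSA 0.1%; 45 min RT. ADP-Glo two-step detection, luminescence. qHTS titration; curve fitting with curve-class categorization.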

[2] = qHTS profiling for inhibitors of Plasmodium falciparum proliferation (AID 504749);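 also: 0% = DMSO vehicle and full inhibition = artemisinin control; nearly all actives have a fitted effect of over 60% in size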; details: P. falciparum in erythrocytes, SYBR Green DNA, 72 h, at 28.7 µM (top of the series)
Outline: (§1)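 Fluorescence of SYBR Green-bound parasite DNA, read at 485/535 nm, served as the growth measure. Infected erythrocytes were cultured with compound 72 h; artemisinin (0.29 uM) and DMSO wells defined the normalization range.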

3D7 = test: as above; details: P. falciparum in erythrocytes, SYBR Green DNA, 72 h; series mostly up to 28.7 µM
Outline: as §1

ATS189 = test: as above; details: P. falciparum in erythrocytes, SYBR Green DNA, 72 h; series mostly up to 28.7 µM
Outline: as §1

ATS95 = test: as above; details: P. falciparum in erythrocytes, SYBR Green DNA, 72 h; series mostly up to 28.7 µM
Outline: as §1

C2A = test: as above; details: P. falciparum in erythrocytes, SYBR Green DNA, 72 h; series mostly up to 28.7 µM
Outline: as §1

CP185 = test: as above; details: P. falciparum in erythrocytes, SYBR Green DNA, 72 h; series mostly up to 28.7 µM
Outline: as §1

CP191 = test: as above; details: P. falciparum in erythrocytes, SYBR Green DNA, 72 h; series mostly up to 28.7 µM
Outline: as §1

CP217 = test: as above; details: P. falciparum in erythrocytes, SYBR Green DNA, 72 h; series mostly up to 28.7 µM
Outline: as §1

CP238 = test: as above; details: P. falciparum in erythrocytes, SYBR Green DNA, 72 h; series mostly up to 28.7 µM
Outline: as §1

CP250 = test: as above; details: P. falciparum in erythrocytes, SYBR Green DNA, 72 h; series mostly up to 28.7 µM
Outline: as §1

CP252 = test: as above; details: P. falciparum in erythrocytes, SYBR Green DNA, 72 h; series mostly up to 28.7 µM
Outline: as §1

CP256 = test: as above; details: P. falciparum in erythrocytes, SYBR Green DNA, 72 h; series mostly up to 28.7 µM
Outline: as §1

CP262 = test: as above; details: P. falciparum in erythrocytes, SYBR Green DNA, 72 h; series mostly up to 28.7 µM
Outline: as §1

CP265 = test: as above; details: P. falciparum in erythrocytes, SYBR Green DNA, 72 h; series mostly up to 28.7 µM
Outline: as §1

CP286 = test: as above; details: P. falciparum in erythrocytes, SYBR Green DNA, 72 h; series mostly up to 28.7 µM
Outline: as §1

DFO2036 = test: as above; details: P. falciparum in erythrocytes, SYBR Green DNA, 72 h; series mostly up to 28.7 µM
Outline: as §1

Dd2 = test: as above; details: P. falciparum in erythrocytes, SYBR Green DNA, 72 h; series mostly up to 28.7 µM
Outline: as §1

HB3 = test: as above; details: P. falciparum in erythrocytes, SYBR Green DNA, 72 h; series mostly up to 28.7 µM
Outline: as §1

P94_40 = test: as above; details: P. falciparum in erythrocytes, SYBR Green DNA, 72 h; series mostly up to 28.7 µM
Outline: as §1

Sequence of ATP-dependent 6-phosphofructokinase (Trypanosoma brucei brucei) (O15648 whole entry, looked up): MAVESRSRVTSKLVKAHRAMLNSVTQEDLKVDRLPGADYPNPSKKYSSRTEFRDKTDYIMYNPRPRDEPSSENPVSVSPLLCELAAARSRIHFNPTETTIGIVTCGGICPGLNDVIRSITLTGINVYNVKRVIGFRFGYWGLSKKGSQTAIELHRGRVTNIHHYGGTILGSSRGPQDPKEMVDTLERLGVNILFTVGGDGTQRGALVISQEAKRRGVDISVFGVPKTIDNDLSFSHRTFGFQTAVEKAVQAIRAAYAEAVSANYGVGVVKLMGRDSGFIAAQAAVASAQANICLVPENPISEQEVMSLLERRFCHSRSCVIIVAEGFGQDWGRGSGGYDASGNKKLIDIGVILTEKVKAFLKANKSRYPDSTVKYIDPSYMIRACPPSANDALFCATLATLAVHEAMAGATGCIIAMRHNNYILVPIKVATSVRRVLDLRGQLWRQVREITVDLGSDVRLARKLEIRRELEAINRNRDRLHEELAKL

C[C@]12CC[C@@H]3c4ccc(O)cc4CC[C@H]3[C@@H]1C[C@H](O)C2O (stereo not given in full)
inactive: Potency [1] | activity, negative = inhibition ([2]; parasite line A) 7.19% | activity, negative = inhibition ([2]; parasite line B) 12.7% | Potency (3D7) | Potency (ATS189) | Potency (ATS95) | Potency (C2A) | Potency (CP185) | Potency (CP191) | Potency (CP217) | Potency (CP238) | Potency (CP250) | Potency (CP252) | Potency (CP256) | Potency (CP262) | Potency (CP265) | Potency (CP286) | Potency (DFO2036) | Potency (Dd2) | Potency (HB3) | Potency (P94_40)

Cc1ccc(S(=O)(=O)NC(=O)NC(C)Cc2ccccc2)cc1 (stereo not given)
inactive: Potency [1] | activity, negative = inhibition ([2]; parasite line A) 7.07% | activity, negative = inhibition ([2]; parasite line B) 4.66% | Potency (3D7) | Potency (ATS189) | Potency (ATS95) | Potency (C2A) | Potency (CP185) | Potency (CP191) | Potency (CP217) | Potency (CP238) | Potency (CP250) | Potency (CP252) | Potency (CP256) | Potency (CP262) | Potency (CP265) | Potency (CP286) | Potency (DFO2036) | Potency (Dd2) | Potency (HB3) | Potency (P94_40)

CC[C@@H](C)C(N)C(=O)O (stereo not given in full)
inactive: Potency [1] | activity, negative = inhibition ([2]; parasite line A) 6.94% | activity, negative = inhibition ([2]; parasite line B) 2.73% | Potency (3D7) | Potency (ATS189) | Potency (ATS95) | Potency (C2A) | Potency (CP185) | Potency (CP191) | Potency (CP217) | Potency (CP238) | Potency (CP250) | Potency (CP252) | Potency (CP256) | Potency (CP262) | Potency (CP265) | Potency (CP286) | Potency (DFO2036) | Potency (Dd2) | Potency (HB3) | Potency (P94_40)

O=C1CC[C@H](C(=O)N[C@@H]2C[C@H]2c2ccccc2)N1
inactive: Potency [1] | activity, negative = inhibition ([2]; parasite line A) 10.5% | activity, negative = inhibition ([2]; parasite line B) 18.1% | Potency (3D7) | Potency (ATS189) | Potency (ATS95) | Potency (C2A) | Potency (CP185) | Potency (CP191) | Potency (CP217) | Potency (CP238) | Potency (CP250) | Potency (CP252) | Potency (CP256) | Potency (CP262) | Potency (CP265) | Potency (CP286) | Potency (DFO2036) | Potency (Dd2) | Potency (HB3) | Potency (P94_40)

CO/N=C(/C(=O)N[C@@H]1C(=O)N2C(C(=O)O)=C(CSc3nc(C)c(CC(=O)O)s3)CS[C@H]12)c1csc(N)n1
inactive: Potency [1] | activity, negative = inhibition ([2]; parasite line A) 5.91% | activity, negative = inhibition ([2]; parasite line B) 4.95% | Potency (3D7) | Potency (ATS189) | Potency (ATS95) | Potency (C2A) | Potency (CP185) | Potency (CP191) | Potency (CP217) | Potency (CP238) | Potency (CP250) | Potency (CP252) | Potency (CP256) | Potency (CP262) | Potency (CP265) | Potency (CP286) | Potency (DFO2036) | Potency (Dd2) | Potency (HB3) | Potency (P94_40)

C=C1[C@@H]2CC[C@H](C2)C1(C)C
inactive: Potency [1] | activity, negative = inhibition ([2]; parasite line A) 10.4% | activity, negative = inhibition ([2]; parasite line B) -2.91% | Potency (3D7) | Potency (ATS189) | Potency (ATS95) | Potency (C2A) | Potency (CP185) | Potency (CP191) | Potency (CP217) | Potency (CP238) | Potency (CP250) | Potency (CP252) | Potency (CP256) | Potency (CP262) | Potency (CP265) | Potency (CP286) | Potency (DFO2036) | Potency (Dd2) | Potency (HB3) | Potency (P94_40)

CC(O)C1CCC2C3CCC4CC(O)CCC4(C)C3CCC12C (stereo not given)
inactive: Potency [1] | activity, negative = inhibition ([2]; parasite line A) 11.7% | activity, negative = inhibition ([2]; parasite line B) 5.42% | Potency (3D7) | Potency (ATS189) | Potency (ATS95) | Potency (C2A) | Potency (CP185) | Potency (CP191) | Potency (CP217) | Potency (CP238) | Potency (CP250) | Potency (CP252) | Potency (CP256) | Potency (CP262) | Potency (CP265) | Potency (CP286) | Potency (DFO2036) | Potency (Dd2) | Potency (HB3) | Potency (P94_40)

CC(=O)NC1[C@H](O)C[C@@](O)(C(=O)O)O[C@H]1[C@H](O)[C@H](O)CO (stereo not given in full)
inactive: Potency [1] | activity, negative = inhibition ([2]; parasite line A) 5.53% | activity, negative = inhibition ([2]; parasite line B) -8.73% | Potency (3D7) | Potency (ATS189) | Potency (ATS95) | Potency (C2A) | Potency (CP185) | Potency (CP191) | Potency (CP217) | Potency (CP238) | Potency (CP250) | Potency (CP252) | Potency (CP256) | Potency (CP262) | Potency (CP265) | Potency (CP286) | Potency (DFO2036) | Potency (Dd2) | Potency (HB3) | Potency (P94_40)

CCCC[C@H](O)c1ccccc1
inactive: Potency [1] | activity, negative = inhibition ([2]; parasite line A) -2.26% | activity, negative = inhibition ([2]; parasite line B) -1.87% | Potency (3D7) | Potency (ATS189) | Potency (ATS95) | Potency (C2A) | Potency (CP185) | Potency (CP191) | Potency (CP217) | Potency (CP238) | Potency (CP250) | Potency (CP252) | Potency (CP256) | Potency (CP262) | Potency (CP265) | Potency (CP286) | Potency (DFO2036) | Potency (Dd2) | Potency (HB3) | Potency (P94_40)

NC(C(=O)O)c1ccc(O)cc1 (stereo not given)
inactive: Potency [1] | activity, negative = inhibition ([2]; parasite line A) 3.02% | activity, negative = inhibition ([2]; parasite line B) 9.1% | Potency (3D7) | Potency (ATS189) | Potency (ATS95) | Potency (C2A) | Potency (CP185) | Potency (CP191) | Potency (CP217) | Potency (CP238) | Potency (CP250) | Potency (CP252) | Potency (CP256) | Potency (CP262) | Potency (CP265) | Potency (CP286) | Potency (DFO2036) | Potency (Dd2) | Potency (HB3) | Potency (P94_40)
